Bioassay records: PubChem BioAssay, several laboratories
In the library only some 4.8% were active in any assay of this set; here they are far more common.
hcDAF12 agonist: H. contortus DAF-12 activation, primary screen; HEK293 hcDAF-12 lit1-tk-luc reporter, luminescence; 0% DMSO, 100% Δ7-dafachronic acid; activation, % at 6.8 µM; AID 652067; 1.4% of 370,000 active;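 active = activation above the mean of all tested compounds plus 3 SD, cut at about 5.5% in these data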;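 also: 100% = response to 3 µM Δ7-dafachronic acid high control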
Rev-erbA mod: modulates human Rev-erb alpha binding to DNA | activity, % at 10 µM | Rev-erbα–FITC-DNA binding, fluorescence polarization, 90 min | 0.79% of 370,000 active | P20393 | AID 1259318;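 active = activity above about 14%, limit read from the data; passing the limit was not always enough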;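 also: 0% = DMSO wells with 35 nM protein and 100% = DMSO wells with 750 nM protein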
hgDAF-12 ag: activates the H. glycines DAF-12 receptor ligand-binding domain. AID 687014. HEK293 GAL4-hgDAF12 UAS-luciferase reporter, agonist luminescence; normalized to butyrate control. activation, % at 6.8 µM. 1.8% of 370,000 active;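 active = activation above a cutoff set at the mean of all screened compounds plus 3 SD, cut at about 10% in these data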;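 also: 0% = DMSO wells and 100% = sodium butyrate wells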
ssDAF-12 act: activates DAF-12 receptor from parasite S. stercoralis. HEK293 ssDAF-12/GRIP1 lit1-tk-luc reporter, luminescence; % of 3 µM dafachronic acid response. activation, % at 6.8 µM. 1% of 370,000 active;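 active = activation above the mean over all tested compounds plus 3 SD, cut at about 0.9% in these data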;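 also: 0% = DMSO-only wells and 100% = 3 µM delta7-dafachronic acid wells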
DAX1 inh-1: inhibits human nuclear receptor DAX1 | inhibition, % at 6.75 µM | AID 504766 | 0.99% of 340,000 active | HEK293 Gal4-DAX1 luciferase reporter, luminescence | P51843;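 active = inhibition above the mean over all tested compounds plus 3 SD, cut at about 4.2% in these data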;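 also: 0% = DAX1-transfected cells with DMSO and 100% = empty-vector control cells with DMSO; inhibition shows as a rise in luminescence from relieved DAX1 repression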
DAX1 inh-2: blocks DAX1 repression of SF-1 activated StAR promoter; HEK293T StAR-luciferase reporter, SF-1/DAX-1 repression relief; inhibition, % at 6.8 µM; 1.1% of 370,000 active;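 active = inhibition above the mean over all tested compounds plus 3 SD, cut at about 3.6% in these data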;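 also: 0% = DAX-1 cells with DMSO and 100% = cells lacking DAX-1 with DMSO; higher inhibition means more luminescence from relief of DAX-1 repression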
DAX1 conf: NR0B1 (human) inhibition, confirmation | shares compounds with DAX1 inh-2 | HEK293T StAR-promoter luciferase reporter, SF-1/DAX-1 repression | inhibition, % at 6.8 µM | 87% of 2,400 active;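 active = inhibition above the average of every tested compound plus 3 SD, cut at about 3.8% in these data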;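 also: 0% = DAX-1 cells with DMSO and 100% = no DAX-1 control cells with DMSO; active compounds raise luminescence by relieving repression of the StAR reporter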
Target sequence (P51843 whole entry, looked up): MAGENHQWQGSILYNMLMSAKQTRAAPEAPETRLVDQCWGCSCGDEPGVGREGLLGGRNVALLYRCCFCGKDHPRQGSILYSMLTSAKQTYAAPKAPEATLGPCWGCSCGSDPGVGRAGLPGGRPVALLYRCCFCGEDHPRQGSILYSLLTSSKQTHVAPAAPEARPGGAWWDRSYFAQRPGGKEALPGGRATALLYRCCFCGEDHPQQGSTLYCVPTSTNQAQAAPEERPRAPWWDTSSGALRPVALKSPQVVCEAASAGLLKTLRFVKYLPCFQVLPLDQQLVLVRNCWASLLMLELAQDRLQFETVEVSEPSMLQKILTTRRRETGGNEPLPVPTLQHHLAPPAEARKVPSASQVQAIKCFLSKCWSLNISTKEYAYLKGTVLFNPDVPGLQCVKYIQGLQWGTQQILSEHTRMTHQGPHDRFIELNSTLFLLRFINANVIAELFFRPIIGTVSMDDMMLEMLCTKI
SF1 AF2mut Luc: counter-screen for DAX1 inhibitors: nonselective inhibitors with SF-1 AF2 mutant; shares compounds with DAX1 inh-2; HEK293 StAR-luciferase, luminescence; inhibition, % at 6.8 µM; 78% of 2,400 active;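 active = inhibition above the mean of all tested compounds plus 3 SD, cut at about 3% in these data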;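 also: 0% = DAX-1 transfected cells with DMSO and 100% = cells without DAX-1 with DMSO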
LXRb hcDAF ctr: counter-screen for hcDAF-12 agonists: agonists of human LXR-beta | shares compounds with hcDAF12 agonist | HEK293 Gal4-LXR tk-luc reporter, luminescence, 24 h; normalized: DMSO 0%, positive control 100% | activation, % at 6.8 µM | 3,400 tested, under 10 active;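 active = mean percent activation of the reporter above a cutoff set as the average over tested compounds plus their standard deviation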
hcDAF12 ag: confirmation of H. contortus DAF-12 agonists; shares compounds with hcDAF12 agonist; HEK293 hcDAF-12 lit1-tk-luc reporter, luminescence; % of Δ7-dafachronic acid response; activation, % at 6.8 µM; 61% of 3,400 active; AID 743032;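 active = mean activation across triplicate tests above the threshold derived from the earlier primary screen, cut at about 5.5% in these data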;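 also: 0% = DMSO only wells and 100% = 3 µM Δ7-dafachronic acid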
hgDAF12 conf: hgDAF-12 agonism, confirmation assay. HEK293 GAL4-hgDAF12 luciferase reporter, agonist mode; percent of butyrate response. shares compounds with hgDAF-12 ag. activation, % at 6.8 µM. AID 743050. 80% of 3,300 active;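 active = mean activation over triplicate wells above the hit cutoff derived from the earlier primary screen, cut at about 11% in these data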;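 also: 0% = DMSO low control and 100% = 2 mM sodium butyrate high control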
LXRb DAF12 ctr: counter-screen for DAF-12 agonists: agonists of human LXR-beta; 3,300 tested, under 10 active; HEK293 Gal4-LXR luciferase reporter, 24 h; AID 743051; shares compounds with hgDAF-12 ag; activation, % at 6.8 µM;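 active = mean activation of the triplicate above a set limit carried over from the primary screen, none filed active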
An asterisk follows results filed as active; nt = not tested or not shown.

SMILES	hcDAF12 agonist	Rev-erbA mod	hgDAF-12 ag	ssDAF-12 act	DAX1 inh-1	DAX1 inh-2	DAX1 conf	SF1 AF2mut Luc	LXRb hcDAF ctr	hcDAF12 ag	hgDAF12 conf	LXRb DAF12 ctr
O=C(OCc1cn(Cc2ccc(F)c(F)c2)nn1)N1CCOCC1	-0.2	6.6	-2.6	-1.5	nt	0.3	nt	nt	nt	nt	nt	nt
NCCN1CCN(S(=O)(=O)c2ccc3c(c2)CCN3C(=O)C2CCC2)CC1	-2.1	1.6	-2.3	-1.6	nt	-0.2	nt	nt	nt	nt	nt	nt
Cc1ccc(C(=O)C(C)OC(=O)c2ccccc2[N+](=O)[O-])cc1 (stereo not given)	3.9	-2.9	18.4*	0.0	1.4	6.1*	15.3*	9.8*	nt	nt	15.0*	0.7
CCOC(=O)c1[nH]c2ccccc2c1NC(=O)NC(C)C	3.8	3.5	-0.1	-0.3	2.9	-0.2	nt	nt	nt	nt	nt	nt
CC(=O)c1ccc(NC(=O)NC2CCCCCCC2)cc1	4.9	3.6	14.2*	-0.5	2.3	11.9*	12.8*	7.4*	nt	nt	15.9*	0.6
N/C(=N\OC(=O)c1cccc(F)c1)c1ccccn1	8.2*	-2.3	8.6	0.4	-1.1	10.6*	11.5*	5.2*	1.0	4.9	nt	nt
Cc1cc(Oc2cccnc2)ccc1NC(=O)Cc1c(C)[nH]c2ccccc12	1.1	-1.0	0.9	-0.6	nt	-1.2	nt	nt	nt	nt	nt	nt
Cc1ccc(N/C=C/C(=O)c2cccs2)cc1C	20.8*	-1.4	30.0*	2.6*	nt	6.7*	18.3*	6.0*	2.0	25.3*	18.0*	1.3
CC(=O)c1ccc(N2CCN(S(=O)(=O)c3ccc4c(c3)CCC(=O)N4)CC2)cc1	-1.4	2.1	0.5	-1.2	nt	-0.7	nt	nt	nt	nt	nt	nt
C/C(=N\NC(=O)c1cccs1)c1ccc(C(=O)O)s1	7.0*	-4.2	14.9*	-0.1	2.0	8.0*	-0.7	-0.5	-0.3	0.7	6.6	0.2
CCOC(=O)CC[C@H]1CC[C@]2(CCCN(C(=O)c3ccccc3)C2)O1	-0.2	-3.0	2.2	-0.4	nt	-1.0	nt	nt	nt	nt	nt	nt
CC[C@@H](C)[C@@H]1CN([C@@H](C)CN2CCC[C@H]2CN2C(N)=NC[C@@H]2Cc2ccccc2)C(=N)N1CCCC1CCCC1	-0.3	2.4	0.5	-1.5	0.3	-0.1	nt	nt	nt	nt	nt	nt
CC(=O)c1cccc(NC(=O)c2cc(C(C)C)on2)c1	5.1	4.3	16.6*	-0.5	0.3	5.2*	10.7*	8.0*	nt	nt	10.5*	0.6
COc1ccc(N2C(=O)c3ccccc3C2=O)cc1	-0.1	-0.6	-1.6	-1.5	-0.8	-0.6	nt	nt	nt	nt	nt	nt
Cc1cc([N+](=O)[O-])ccc1NC(=O)c1csc(C)c1C	2.8	-4.4	19.2*	0.3	2.7	5.5*	4.5*	2.9*	nt	nt	18.9*	0.5
CN(C)c1ccc(-c2nnc(-c3cccs3)o2)cc1	4.8	4.3	19.8*	0.5	4.4*	5.8*	14.5*	5.9*	nt	nt	16.8*	1.2
O=C(Nc1ccc2c(c1)OCO2)c1cc(Cl)ccn1	5.4	0.1	15.7*	0.4	1.9	6.5*	11.7*	5.3*	nt	nt	17.0*	0.8
O=[N+]([O-])c1cc(Cl)ccc1-c1nc(-c2ccccc2)no1	11.1*	-1.2	24.8*	4.0*	4.5*	4.7*	14.5*	7.7*	1.6	9.9*	18.5*	1.0
